Where “and” joins values, the source holds several entries; their conditions need not be identical. Equal values may be shown once. About 260 (0.09%) of roughly 290,000 compounds were called active. No stated cut-off is given here; in the data, active means inhibition above about 50%; inactive means the rest. For the sample, actives were picked, then their nearest neighbours and some compounds at random. Entries with a potency or affinity are not part of this list.
biological target: Kappa-type opioid receptor (Homo sapiens) (UniProt P41145); assay: KOR antagonists, beta-arrestin recruitment, cell-based, luminescence, uHTS (AID 1778); conditions: antagonist mode, active compounds read high; at 10 µM unless noted
Sequence (P41145 whole entry, looked up): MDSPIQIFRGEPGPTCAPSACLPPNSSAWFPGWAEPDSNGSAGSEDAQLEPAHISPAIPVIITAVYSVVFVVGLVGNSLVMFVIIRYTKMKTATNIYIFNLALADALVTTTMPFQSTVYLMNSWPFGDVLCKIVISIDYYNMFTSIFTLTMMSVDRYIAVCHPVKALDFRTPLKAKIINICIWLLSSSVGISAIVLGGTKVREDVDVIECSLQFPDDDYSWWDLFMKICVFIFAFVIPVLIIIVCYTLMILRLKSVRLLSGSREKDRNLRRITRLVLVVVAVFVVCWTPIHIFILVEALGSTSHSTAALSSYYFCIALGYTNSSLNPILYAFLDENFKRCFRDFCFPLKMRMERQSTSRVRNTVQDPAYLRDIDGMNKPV

SMILES	inhibition
Cc1nc2c(-c3ccccc3)c(C)[nH]n2c(=O)c1Cc1ccccc1	-10.5% [at 20 µM] (inactive)
COCCn1c(=N)c(S(=O)(=O)c2ccc(F)cc2)cc2c(=O)n3cccc(C)c3nc21	-2.3% (inactive)
O=S(=O)(Nc1cccc2ccccc12)c1cccs1	2.3% (inactive)
COc1ccc(C(=O)/C=C/C(=O)N(CC(=O)NC2CCCCC2)Cc2ccc(F)cc2)c(O)c1	33.1% (inactive)
C/C(=N/NC(=O)c1ccccn1)c1ccc(O)cc1	12.9% (inactive)
COc1ccc(N(CC(=O)Nc2ccc(S(=O)(=O)N3CCOCC3)cc2)S(=O)(=O)c2ccc(F)cc2)cc1	28.3% (inactive)
Nc1cc(S(=O)(=O)Nc2cc(Cl)ccc2Cl)ccc1N1CCOCC1	6.9% (inactive)
Cn1c(=O)n(CCN2CCOCC2)c(=O)c2c1nc1n2CCCN1c1ccccc1	51.1% (active)
O=C(Nc1ccc(NC(=O)c2ccccc2Cl)nc1)c1ccco1	-2% (inactive)
COc1ccc(/C=C(/C(=O)c2cccs2)N2C=CC=CC2=C(C#N)C#N)cc1	-7.8% (inactive)
O=C(Nc1ccc(N2CCOCC2)c([N+](=O)[O-])c1)c1ccco1	11.4% (inactive)
CC1=NN(c2ccccc2)C(=O)/C1=C/C=C/c1ccccc1	-38.6% (inactive)
C/C(=N\NC(=O)c1cc2ccccc2cc1O)c1cccs1	1.2% (inactive)
CC(C)Cn1c(C(C)NC(=O)Cc2ccccc2)nc2ccccc21 (stereo not given)	-13.7% (inactive)
CCOc1ccc2nc(NC(=O)c3cnccn3)sc2c1	-3.8% (inactive)
Oc1csc(Cc2nc(-c3ccc4ccccc4c3)cs2)n1	22.5% (inactive)
O=C(O)CSc1cccc2cccnc12	-59.2% (inactive) and -13% (inactive)
Fc1ccccc1COc1ccc(/C=N/NC(=S)NCc2ccccc2)cc1	-4.9% (inactive)
CN1CCC(N(C)S(=O)(=O)c2ccc(F)cc2F)CC1	-33.5% (inactive)
COc1ccc(N=Nc2nc(-c3ccccc3)c(-c3ccccc3)[nH]2)cc1	28.4% (inactive)
COc1ccc(N2CCN(C(=O)c3cc4c(=O)n(Cc5ccccc5)ccc4nc3C)CC2)cc1	-13.1% (inactive)
Cc1cnc(C)c(N2CCN(Cc3nc(-c4ccccc4)no3)CC2)n1	-15.2% (inactive)
O=C(CSc1cccc2cccnc12)N/N=C/c1ccc(F)cc1	17.3% (inactive)
CCN(CC(=O)Nc1ccccc1C(F)(F)F)C(=O)CCc1nc2ccccc2c(=O)[nH]1	-11.6% (inactive)

SMILES	inhibition
CCn1c(O)c(N=NC(=S)NCC2CCCO2)c2ccccc21 (stereo not given)	60.6% (active)
O=C1C(Cl)=C(Nc2ccc3cn[nH]c3c2)C(=O)c2ccccc21	76.4% (active)
CCOC(=O)C1=C(CSc2nc(-c3ccncc3)ccc2C#N)OC(N)=C(C#N)C1c1ccc(OC)cc1 (stereo not given)	-4.9% (inactive)
CC(NC(=O)Cn1cc(C(F)(F)F)ccc1=O)c1ccc(F)cc1 (stereo not given)	-19.7% (inactive)
Cc1[nH][nH]c(=O)c1C(c1c(C)[nH][nH]c1=O)c1cn(Cc2ccc(F)cc2)c2ccccc12	53.6% (active)
COc1ccc(C(=O)/C=C/C(=O)N(CC(=O)NC2CCCCC2)Cc2ccccc2OC)c(O)c1	56.3% (active)
O=C(NC1CC2CCCC(C1)N2Cc1ccccc1)c1ccc([N+](=O)[O-])cc1 (stereo not given)	29.6% [at 20 µM] (inactive)
Nc1c2c(nc3sc4c(c13)CCCC4)CCCCCC2	-20.4% (inactive)
COc1c(F)c(F)c(C(=O)O)c(Nc2ccccc2)c1F	4.7% (inactive)
CCOc1ccc(CNc2ccc3c(c2)nc(C)n3C)cc1	7.3% (inactive)
CCCCn1c(-c2cccs2)nc2oc3ccccc3c(=O)c2c1=O	17.8% (inactive)
COc1ccc(CN(C(=O)/C=C/C(=O)c2ccc(OC)cc2O)C(C(=O)NC2CCCCC2)c2ccncc2)cc1 (stereo not given)	8.2% (inactive)
CC(C)(C)NC(=O)c1cc(NC(=O)c2cccs2)cc(NC(=O)c2cccs2)c1	-34.4% (inactive)
CC1=C(C(=O)Nc2ccccc2C)C(c2ccccc2)NC(=O)N1 (stereo not given)	-32.2% (inactive)
C/C(=N\NC(=O)C1COc2ccccc2O1)c1cccs1 (stereo not given)	-9.2% (inactive)
CC1=CC(=Nc2c(C)n(C)n(-c3ccccc3)c2=O)C=CC1=O	35.7% (inactive)
Oc1c(C(c2cccs2)N2CCN(c3ccccc3)CC2)ccc2cccnc12 (stereo not given)	2.5% (inactive)
CN(C)C(=O)c1c2c(nc3ccccc13)-c1ccccc1CC2	7.9% (inactive)
COc1ccc(NC(=O)C2CC(=O)N(c3ccccc3C)C2)c(OC)c1 (stereo not given)	-5% (inactive)
CCCCCn1c(SCCCC)nc2c1c(=O)[nH]c(=O)n2C	-43.8% (inactive)
COC(=O)c1cccc(-n2c(=O)n(Cc3ccccc3)c(=O)c3[nH]cnc32)c1C	23.8% (inactive)
CCOc1ccc2nc(N3C(=O)/C(=C/c4ccccc4)NC3=S)sc2c1	13.6% (inactive)
Oc1c(CN2CCCCC2)cc(Br)c2cccnc12	-1.9% (inactive)
CCC1CCC(C(=O)NC(C(=O)NCCc2ccc(S(N)(=O)=O)cc2)C(C)C)CC1 (stereo not given)	-31% (inactive)

SMILES	inhibition
O=C1CCCC(=NCc2ccco2)C1	-29.5% (inactive)
COc1ccc(OC)c(NC(=O)Nc2ccc3c(c2)OCO3)c1	-10.5% (inactive)
COc1cc(NS(=O)(=O)c2cn(C)cn2)cc(OC)c1	-11.4% (inactive)
COc1cccc(NC(=O)C2CCN(C(=O)NC3CCCCC3)CC2)c1	-51.6% (inactive)
Cc1ccc(Sc2cc(NCCCO)c([N+](=O)[O-])c3nonc23)cc1	5.8% (inactive)
O=S(=O)(Nc1ccc(N=Nc2ccc(O)c3ccccc23)cc1)c1ccccc1	-3.4% (inactive)
CC(=O)Nc1ccc(S(=O)(=O)NCCC(=O)OCc2ccc([N+](=O)[O-])cc2)cc1	16.8% (inactive)
CCOC(=O)c1cnn(-c2nc(SC)nc3sc4c(c23)CCCC4)c1N	5.6% (inactive)
Cc1cccc(NC(=S)NC(NC(=O)OCc2ccccc2)C(Cl)(Cl)Cl)c1 (stereo not given)	-6.6% (inactive)
O=C(Nc1nnc(SCc2ccc(F)cc2)s1)c1cccnc1Cl	13% (inactive)
Oc1ccc2ccccc2c1N=Nc1ccccc1F	37.6% (inactive)
Oc1ccc2ccccc2c1/C=N/c1nccs1	-15.8% (inactive)
C/C(=N/NC(=O)c1cc2ccccc2cc1O)c1ccco1	17% (inactive)
CCOc1ncccc1C(=O)NCCc1ccc(S(N)(=O)=O)cc1	-2.5% (inactive)
O=C1COc2ccc(S(=O)(=O)NCc3ccc(Cl)cc3)cc2N1	-23.4% (inactive)
O=C1CN(C(=O)Cn2ncc(Cl)c(Cl)c2=O)c2ccccc2N1	53.5% (inactive)
C/C(=N\Nc1nc2ccccc2[nH]1)c1ccc(C)o1	33.8% (inactive)
CC1(C)Cc2c(c(-c3ccco3)nc3sc4c(NCC5CCCO5)ncnc4c23)CO1 (stereo not given)	-42.4% (inactive)
CC(=O)c1c(C)nn(CCC(=O)O)c1C	18.3% (inactive)
CCC(=O)OCCNc1cc(SCCC(=O)OC)c2nonc2c1[N+](=O)[O-]	5.5% (inactive)
N#Cc1ccc(C(=O)Nc2nnc(-c3cccs3)o2)cc1	-5.8% (inactive)
Cc1ccc(NC(=O)C23CCC(C)(C(=O)[C@H]2Br)C3(C)C)cc1 (stereo not given in full)	-3.6% (inactive)
CCNc1nc(Oc2ccc(C(=O)OC)cc2)nc(SC)n1	1.5% (inactive)
Cc1ccc(N=Nc2ccc(O)c3ncccc23)cc1C	60.3% (active)

SMILES	inhibition
COc1ccccc1NC(=O)c1cc2c(CO)cnc(C)c2oc1=Nc1cccc(C(N)=O)c1	21.7% (inactive)
N#C/C(=C/c1ccco1)C(N)=S	-13.4% (inactive)
O=C(O)c1nnn(-c2cc(C(F)(F)F)cc(C(F)(F)F)c2)c1-c1ccccc1	7.9% (inactive)
CCOc1ccc(C(=O)/C=C/Nc2ccc(S(=O)(=O)N=C(N)N)cc2)cc1	1% (inactive)
CC(C)C(=O)NNC(=O)c1ccccn1	13.4% (inactive)
O=C(CCN1CCN(c2ccccc2)CC1)Nc1nccs1	11.6% (inactive)
Cc1cccc(NC(=O)CSc2cccc3cccnc23)c1	-3% (inactive)
Cc1ccc(SC[C@H](CC(C)C)N2CCN(C)CCC2=O)cc1	30.9% (inactive)
CC(Oc1ccccc1)C(=O)Nc1nnc(S(=O)(=O)Nc2ccccc2)s1 (stereo not given)	-37.1% [at 20 µM] (inactive)
Cc1cccc(CN2CCN(C(=S)Nc3ccccc3)CC2)c1	-33.1% [at 20 µM] (inactive)
Oc1csc(Cc2nc(-c3ccccc3F)cs2)n1	-33.9% (inactive)
Cc1cc(N)nc2nc(C(F)(F)F)nn12	-5.6% (inactive)
O=C(Nc1ccc(CN2CCS(=O)(=O)CC2)cc1)c1ccccc1	0.1% (inactive)
COCc1cc(=O)[nH]c(Nc2nc3ccccc3o2)n1	14.7% (inactive)
COc1ccc(C[C@H]2CN3C(=NC[C@@H]3Cc3ccc(O)cc3)N2C[C@H](C)NC(=O)c2ccc(C)c(Br)c2)cc1	15.3% (inactive)
COc1ccc(SCC(=O)c2cc(C)c(OC(=S)N(C)C)c(C)c2)cc1	-46.3% (inactive)
NC(=S)N=Nc1c(O)[nH]c2ccccc12	18.5% (inactive)
C=CCN1C(=O)/C(=C\C=C2\N(C)c3ccccc3C2(C)C)SC1=S	3.2% (inactive)
CCC(C)(C)NC(=O)C1CCN(c2nc(OC)nc(OC)n2)CC1	-16.1% (inactive)
CC1CC2=C(NC(=S)NC2c2cccc(F)c2)/C(=C/c2cccc(F)c2)C1 (stereo not given)	4.5% (inactive)
Cc1ccc(NC(=O)C2CCN(S(=O)(=O)c3ccc4c(c3)NC(=O)C(C)S4)CC2)c(C)c1 (stereo not given)	11.1% (inactive)
CCN(CC)C(=O)Oc1ccc(Cl)c2cccnc12	16.1% [at 20 µM] (inactive)
Cc1cc(Cl)ccc1NC(=O)Cn1cncn1	-2.4% (inactive)

— PubChem BioAssay AID1778 (Sanford-Burnham Center for Chemical Genomics, 2009)
